Experimental findings from PubChem BioAssay (NCATS) are described below.

SMILES strings stand for the structures. Values joined by “and” are separate entries in the source; they are usually repeats but may differ in a detail not shown here. Identical values can stand only once. Records with an inconclusive call do not appear. Active and inactive are the calls of the source. Unless noted, calls follow the shape of the full dose curve.

Assay [1] deals with Bile acid receptor (Homo sapiens) (UniProt Q96RI1). Briefly: qHTS assay for small molecule agonists of farnesoid X receptor signaling (AID 588527).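 Also: 0% = vehicle basal and 100% = reference agonist.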 Particulars: HEK293T FXR-UAS-bla, beta-lactamase ratio, 16 h; stronger effect = higher value. The essentials:
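FXR-UAS-bla HEK293T, 10% dialyzed FBS; cpds up to 92 uM titration, 16 h 37 C; CCF4 dye 2 h RT; fluorescence. Normalized to chenodeoxycholic acid 100 uM (100%) and DMSO (0%); Hill fit gives EC50, efficacy.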

Assay [2] can be described thus: Primary qHTS for inhibitors of SARS-S pseudo-typed particle cell entry (AID 1479145). Also: % is scaled to controls: 0 for no effect and ±100 for the full control effect; nearly all actives have a fitted effect of over 45% in size. The note with it: outcome: dose series up to 57.1 µM unless noted.
Assay [3] is described as follows: Primary qHTS for Huh7 cytotoxicity: counterscreen for inhibitors of MERS-S pseudotyped particle cell entry (AID 1479147). Particulars: outcome: dose series up to 57.1 µM unless noted.
A short description of assay [4]: Primary qHTS for inhibitors of MERS-S pseudo-typed particle cell entry (AID 1479149). Also: nearly all actives have a fitted effect of over 60% in size. As to activity change, negative = inhibition: % is scaled to controls: 0 for no effect and ±100 for the full control effect. Particulars: outcome: dose series up to 57.1 µM unless noted.
Assay [5] is described as follows: Primary qHTS for Vero E6 cytotoxicity: counterscreen for inhibitors of SARS-S pseudo-typed particle cell entry (AID 1479150). The note with it: outcome: dose series up to 57.1 µM unless noted.
Assay [6] in a line: Cytotoxicity counterscreen for inhibitors of SARS-CoV-2 cell entry (AID 1645845). Also: nearly all actives have a fitted effect of over 50% in size. Particulars: outcome: dose series up to 57.1 µM unless noted. The method, boiled down: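 After a 15 min room-temperature ATPLite 1step step, luminescence reflected ATP remaining in HEK293-ACE2 cells exposed to compound for 1 h plus 48 h at 37 C, with percent activity set by cell and no-cell controls.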

A short description of assay [7]: Primary qHTS to identify inhibitors of SARS-CoV-2 cell entry (AID 1645846). Also: nearly all actives have a fitted effect of over 45% in size. The note with it: SARS-CoV-2 pseudovirus cell entry assay, luminescence; activity change, negative = inhibition: at 57.1 µM (top of the series) unless noted. The essentials:
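Inhibition of spike-mediated entry was scored in human ACE2-transfected Expi293F cells. Particles were MLV-pseudotyped with Wuhan-Hu-1 S carrying a 19-aa C-terminal deletion; signal was luciferase after two days, scaled between spike PP and fusion-protein-free PP.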

The target in assay [8] is Glutathione peroxidase 1 (Homo sapiens) (UniProt P07203). The experiment in a line: Primary qHTS Assay for Inhibitors of Recombinant Selenoprotein Glutathione Peroxidase 1 (GPX1) (AID 1845191; active = well fitted curve in the direction sought with a large enough effect; an effect the other way counts as inactive or inconclusive; also: % is scaled to controls: 0 for no effect and ±100 for the full control effect; nearly all actives have a fitted effect of over 65% in size). The method, boiled down: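 GPX1 10 nM, GR 100 nM, GSH 1 mM, NADPH 0.5 mM, CHP 0.5 mM (final). 30-min cpd preincubation, RT. Ex340/Em450 read t=0, t=15 min.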
Assay [9] has as its target Phospholipid hydroperoxide glutathione peroxidase GPX4 (Homo sapiens) (UniProt P36969). Briefly: Primary qHTS Assay for Inhibitors of Recombinant Selenoprotein Glutathione Peroxidase 4 (GPX4) (AID 1845192; active = well fitted curve in the direction sought with a large enough effect; an effect the other way counts as inactive or inconclusive; also: % is scaled to controls: 0 for no effect and ±100 for the full control effect; nearly all actives have a fitted effect of over 65% in size). The essentials:
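qHTS, GR-coupled: GPX4 200 nM + cpd 30 min RT → GSH 1 mM, NADPH 0.5 mM, GR 100 nM → CHP 0.5 mM start; fluor 340/450 at t0 and t15 min; no-enzyme wells as control.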

Assay [10] deals with Peroxisome proliferator-activated receptor delta (Homo sapiens) (UniProt Q03181). Briefly: qHTS assay for small molecule agonists of peroxisome proliferator-activated receptor delta signaling (AID 588534).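 Also: 0% = DMSO basal wells and 100% = positive control agonist at 10 µM.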 The essentials:
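Titration series tested in agonist mode on beta-lactamase reporter cells; 18 hrs at 37 C after a 5 hr pre-incubation. Readout: CCF4 fluorescence, 2 hrs RT. Hill equation gives EC50 and maximal response.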

The nature of assay [11]: KB-8-5-11 P-gp reporter qHTS against the NCATS DSHEA and TCM libraries (AID 1919977; active = well fitted curve in the direction sought with a large enough effect; an effect the other way counts as inactive or inconclusive; also: 0% is about no effect). The essentials:
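KB-8-5-11, 500 cells/well, DMEM/10% FBS without colchicine; 4 h attach; cpd titrations, 72 h, 37C/5% CO2; CellTiter-Glo, 30 min RT, luminescence.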

Assay [12] concerns the target ATP-dependent 6-phosphofructokinase (Trypanosoma brucei brucei) (UniProt O15648). The experiment in a line: qHTS Assay to Find Inhibitors of T. brucei phosphofructokinase: hit validation (AID 492961; active = well fitted curve in the direction sought with a large enough effect; an effect the other way counts as inactive or inconclusive;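 also: luminescence reports ADP formed as PFK phosphorylates fructose-6-phosphate with ATP; % is scaled to controls: 0 for no effect and ±100 for the full control effect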). The essentials: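 Percent activity derived from corrected luminescence, normalized between 0x and 1x enzyme controls, then fitted to concentration-response curves. Conditions: 1.25 nM PFK, 0.1 mM ATP, 0.5 mM F6P, 45 min RT.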

The target of assay [13] is Glucocorticoid receptor (Homo sapiens) (UniProt P04150). The experiment in a line: qHTS assay for small molecule agonists of glucocorticoid receptor signaling (AID 588532; active = well fitted curve in the direction sought with a large enough effect in the signal ratio, with a control signal flat; the % refers to the signal ratio;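 also: 100% = dexamethasone at 0.1 µM and 0% = DMSO only wells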). Particulars: HeLa MMTV-bla, beta-lactamase ratio, agonist, 18 h; stronger effect = higher value; percent of dexamethasone control, DMSO zero. The method, boiled down: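 Titration series, up to 92 uM, applied to GRE-bla HeLa cells for 18 h at 37 C. Detection by CCF4 FRET substrate after 2 h at RT.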

The target in assay [14] is Vitamin D3 receptor (Homo sapiens) (UniProt P11473). Briefly: qHTS assay for small molecule agonists of vitamin D receptor signaling (AID 588543).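 Also: 0% = DMSO basal and 100% = reference agonist control.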 The essentials: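 Reporter cells (HEK293T, VDR-UAS-bla) were seeded in medium with 2% charcoal-stripped serum and incubated 5 h, then compounds in concentration series were added for 16 h at 37 °C. Stimulation was scaled between DMSO basal and 50 nM 1α,25-dihydroxyvitamin D3.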

Assay [15] is described as follows: qHTS assay for small molecule agonists of retinoid X receptor alpha signaling (AID 588544).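 As to activation: 0% = DMSO basal wells and 100% = reference agonist.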 Particulars: HEK293T RXRa-UAS-bla, beta-lactamase reporter, 18 h; 530 nm emission.
Assay [16] deals with Retinoic acid receptor RXR-alpha (Homo sapiens) (UniProt P19793). The description is as above.
The target of assay [17] is Thyroid hormone receptor beta (Homo sapiens) (UniProt P10828). Briefly: qHTS assay for small molecule agonists of thyroid hormone receptor beta signaling (AID 588545).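 Also: 0% = DMSO only and 100% = 10 nM T3.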 The method, boiled down:
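Stimulation of a TR-driven beta-lactamase reporter was quantified in GripTite HEK 293 cells. Compound series ran for 18 hrs; curves were normalized to T3 and DMSO controls and fitted to yield EC50.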

Assay [18] deals with Luciferin 4-monooxygenase (Photinus pyralis) (UniProt P08659). Briefly: Biochemical firefly luciferase enzyme assay for NPC (AID 624030; active = well fitted curve in the direction sought with a large enough effect; an effect the other way counts as inactive or inconclusive;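 also: purified P. pyralis luciferase at 10 nM with luciferin and ATP substrate; 0% = DMSO and -100% = full luciferase inhibition by PTC124 control; nearly all actives have a fitted effect of over 70% in size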). The method, boiled down:
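Counter-screen for direct inhibition of the luciferase enzyme by approved-drug library compounds, run at 10 nM enzyme in 50 mM Tris acetate (final). Luminescence was read within 5 min of enzyme-buffer addition and normalized to PTC124 versus DMSO (0%).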

Assay [19] is described as follows: qHTS assay for small molecule agonists of the antioxidant response element (ARE) signaling pathway (AID 651741; active = well fitted activation curve with a large enough effect in the signal ratio; the % refers to the signal ratio; also: % of control where 0% means no effect). The essentials:
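Beta-lactamase reporter expression driven by the antioxidant response element in HepG2 cells was detected by fluorescence with LiveBLAzer B/G FRET substrate (2 h, room temperature) following 16 h compound treatment at 37 C.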

Chain of Glucocorticoid receptor (Homo sapiens) (P04150 whole entry, looked up): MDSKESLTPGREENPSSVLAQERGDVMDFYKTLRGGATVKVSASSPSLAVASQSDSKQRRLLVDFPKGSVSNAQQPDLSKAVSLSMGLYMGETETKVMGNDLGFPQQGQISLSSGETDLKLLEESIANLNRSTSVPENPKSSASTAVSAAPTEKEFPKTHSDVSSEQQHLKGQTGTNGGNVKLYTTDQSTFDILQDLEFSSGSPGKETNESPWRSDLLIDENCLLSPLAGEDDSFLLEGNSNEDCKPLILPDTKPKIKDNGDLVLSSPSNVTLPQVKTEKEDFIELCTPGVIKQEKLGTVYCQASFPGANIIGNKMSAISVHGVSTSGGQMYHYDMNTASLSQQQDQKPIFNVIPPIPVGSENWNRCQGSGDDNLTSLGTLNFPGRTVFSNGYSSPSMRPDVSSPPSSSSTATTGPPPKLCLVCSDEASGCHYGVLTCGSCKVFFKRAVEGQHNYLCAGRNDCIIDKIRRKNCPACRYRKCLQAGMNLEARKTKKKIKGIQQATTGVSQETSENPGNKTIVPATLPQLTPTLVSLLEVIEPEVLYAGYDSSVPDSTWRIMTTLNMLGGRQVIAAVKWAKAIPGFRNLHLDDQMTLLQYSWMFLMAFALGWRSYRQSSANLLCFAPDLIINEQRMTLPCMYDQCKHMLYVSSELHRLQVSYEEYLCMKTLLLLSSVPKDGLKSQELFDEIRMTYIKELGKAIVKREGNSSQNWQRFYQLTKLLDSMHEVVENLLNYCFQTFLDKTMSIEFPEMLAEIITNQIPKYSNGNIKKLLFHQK
Chain of Peroxisome proliferator-activated receptor delta (Homo sapiens) (Q03181 whole entry, looked up): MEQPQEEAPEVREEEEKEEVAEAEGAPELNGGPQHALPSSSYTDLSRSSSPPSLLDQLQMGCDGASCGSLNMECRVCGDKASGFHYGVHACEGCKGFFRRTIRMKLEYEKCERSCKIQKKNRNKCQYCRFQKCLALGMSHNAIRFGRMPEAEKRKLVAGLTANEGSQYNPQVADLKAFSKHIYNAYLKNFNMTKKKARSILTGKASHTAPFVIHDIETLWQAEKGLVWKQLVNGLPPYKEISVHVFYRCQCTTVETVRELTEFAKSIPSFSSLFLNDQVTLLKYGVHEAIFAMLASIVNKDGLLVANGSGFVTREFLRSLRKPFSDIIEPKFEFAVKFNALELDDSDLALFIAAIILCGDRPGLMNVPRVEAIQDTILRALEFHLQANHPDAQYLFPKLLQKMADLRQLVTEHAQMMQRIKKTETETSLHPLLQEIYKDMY
Chain of Vitamin D3 receptor (Homo sapiens) (P11473 whole entry, looked up): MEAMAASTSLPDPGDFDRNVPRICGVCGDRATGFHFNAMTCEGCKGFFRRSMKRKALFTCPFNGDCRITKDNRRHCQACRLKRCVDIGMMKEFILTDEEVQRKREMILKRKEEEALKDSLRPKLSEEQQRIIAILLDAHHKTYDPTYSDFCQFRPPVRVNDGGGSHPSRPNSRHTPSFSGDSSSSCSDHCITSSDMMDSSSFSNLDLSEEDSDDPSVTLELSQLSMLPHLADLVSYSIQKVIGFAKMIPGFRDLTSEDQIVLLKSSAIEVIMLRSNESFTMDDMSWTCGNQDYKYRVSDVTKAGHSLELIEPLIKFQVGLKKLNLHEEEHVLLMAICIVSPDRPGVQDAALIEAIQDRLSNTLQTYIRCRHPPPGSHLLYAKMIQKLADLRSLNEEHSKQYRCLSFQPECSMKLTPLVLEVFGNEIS
Chain of Glutathione peroxidase 1 (Homo sapiens) (P07203 whole entry, looked up): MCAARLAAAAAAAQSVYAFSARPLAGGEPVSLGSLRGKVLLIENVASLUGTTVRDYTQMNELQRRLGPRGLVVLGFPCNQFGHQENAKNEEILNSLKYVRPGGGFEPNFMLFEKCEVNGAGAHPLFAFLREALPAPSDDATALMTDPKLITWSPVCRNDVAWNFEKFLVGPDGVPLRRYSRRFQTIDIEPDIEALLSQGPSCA
Chain of Retinoic acid receptor RXR-alpha (Homo sapiens) (P19793 whole entry, looked up): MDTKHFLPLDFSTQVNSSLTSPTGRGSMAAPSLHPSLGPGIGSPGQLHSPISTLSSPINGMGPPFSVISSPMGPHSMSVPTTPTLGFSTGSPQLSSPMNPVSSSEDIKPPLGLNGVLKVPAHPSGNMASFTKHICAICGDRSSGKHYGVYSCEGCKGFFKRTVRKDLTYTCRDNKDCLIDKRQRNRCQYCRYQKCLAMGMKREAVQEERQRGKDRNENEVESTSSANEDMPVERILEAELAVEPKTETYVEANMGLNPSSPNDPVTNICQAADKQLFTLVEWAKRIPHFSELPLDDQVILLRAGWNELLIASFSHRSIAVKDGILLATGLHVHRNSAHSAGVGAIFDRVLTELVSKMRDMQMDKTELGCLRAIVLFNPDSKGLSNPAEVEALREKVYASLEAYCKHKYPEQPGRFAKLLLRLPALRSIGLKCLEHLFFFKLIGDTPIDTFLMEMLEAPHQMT
Chain of Bile acid receptor (Homo sapiens) (Q96RI1 whole entry, looked up): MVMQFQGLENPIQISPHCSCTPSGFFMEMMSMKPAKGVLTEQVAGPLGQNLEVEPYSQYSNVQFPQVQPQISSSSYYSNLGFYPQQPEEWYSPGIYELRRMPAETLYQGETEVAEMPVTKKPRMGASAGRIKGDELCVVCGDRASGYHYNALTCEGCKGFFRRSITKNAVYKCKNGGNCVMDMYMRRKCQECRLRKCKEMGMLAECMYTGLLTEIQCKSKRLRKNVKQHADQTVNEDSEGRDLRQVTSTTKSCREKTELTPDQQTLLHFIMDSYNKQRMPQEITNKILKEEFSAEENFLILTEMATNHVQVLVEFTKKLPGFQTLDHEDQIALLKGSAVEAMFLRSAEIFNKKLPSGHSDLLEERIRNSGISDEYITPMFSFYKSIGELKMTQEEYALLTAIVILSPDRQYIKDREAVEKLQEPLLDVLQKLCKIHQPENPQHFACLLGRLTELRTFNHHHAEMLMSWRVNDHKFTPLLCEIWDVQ
Chain of Phospholipid hydroperoxide glutathione peroxidase GPX4 (Homo sapiens) (P36969 whole entry, looked up): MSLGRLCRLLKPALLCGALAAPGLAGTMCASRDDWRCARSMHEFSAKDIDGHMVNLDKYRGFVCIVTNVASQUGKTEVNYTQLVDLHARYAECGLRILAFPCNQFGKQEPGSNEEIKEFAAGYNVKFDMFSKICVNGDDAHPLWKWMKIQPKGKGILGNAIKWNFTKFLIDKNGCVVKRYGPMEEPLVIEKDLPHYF
Chain of Thyroid hormone receptor beta (Homo sapiens) (P10828 whole entry, looked up): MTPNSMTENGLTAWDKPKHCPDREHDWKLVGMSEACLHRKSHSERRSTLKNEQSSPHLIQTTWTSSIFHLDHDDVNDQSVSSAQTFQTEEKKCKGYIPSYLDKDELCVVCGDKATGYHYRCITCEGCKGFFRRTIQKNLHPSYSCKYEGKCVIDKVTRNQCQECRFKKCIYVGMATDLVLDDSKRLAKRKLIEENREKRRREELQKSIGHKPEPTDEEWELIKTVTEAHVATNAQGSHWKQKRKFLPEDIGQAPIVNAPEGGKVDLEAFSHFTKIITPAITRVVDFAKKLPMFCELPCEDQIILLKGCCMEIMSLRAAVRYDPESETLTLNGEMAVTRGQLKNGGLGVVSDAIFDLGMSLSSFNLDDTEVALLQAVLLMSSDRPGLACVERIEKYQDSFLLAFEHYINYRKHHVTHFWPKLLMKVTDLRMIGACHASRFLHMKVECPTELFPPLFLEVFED
Chain of ATP-dependent 6-phosphofructokinase (Trypanosoma brucei brucei) (O15648 whole entry, looked up): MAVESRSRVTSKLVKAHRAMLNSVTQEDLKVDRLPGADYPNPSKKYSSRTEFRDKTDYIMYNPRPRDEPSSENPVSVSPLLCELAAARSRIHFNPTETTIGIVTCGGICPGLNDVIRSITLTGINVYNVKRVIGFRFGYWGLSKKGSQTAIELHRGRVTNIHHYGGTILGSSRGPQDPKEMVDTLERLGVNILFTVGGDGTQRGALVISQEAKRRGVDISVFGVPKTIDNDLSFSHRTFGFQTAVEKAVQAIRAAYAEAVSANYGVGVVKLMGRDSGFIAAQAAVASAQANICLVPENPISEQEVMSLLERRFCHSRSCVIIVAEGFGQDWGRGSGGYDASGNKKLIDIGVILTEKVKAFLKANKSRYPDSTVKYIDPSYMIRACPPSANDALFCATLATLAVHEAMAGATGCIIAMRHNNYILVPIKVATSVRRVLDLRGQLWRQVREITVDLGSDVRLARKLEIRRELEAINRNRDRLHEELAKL
Chain of Luciferin 4-monooxygenase (Photinus pyralis) (P08659 whole entry, looked up): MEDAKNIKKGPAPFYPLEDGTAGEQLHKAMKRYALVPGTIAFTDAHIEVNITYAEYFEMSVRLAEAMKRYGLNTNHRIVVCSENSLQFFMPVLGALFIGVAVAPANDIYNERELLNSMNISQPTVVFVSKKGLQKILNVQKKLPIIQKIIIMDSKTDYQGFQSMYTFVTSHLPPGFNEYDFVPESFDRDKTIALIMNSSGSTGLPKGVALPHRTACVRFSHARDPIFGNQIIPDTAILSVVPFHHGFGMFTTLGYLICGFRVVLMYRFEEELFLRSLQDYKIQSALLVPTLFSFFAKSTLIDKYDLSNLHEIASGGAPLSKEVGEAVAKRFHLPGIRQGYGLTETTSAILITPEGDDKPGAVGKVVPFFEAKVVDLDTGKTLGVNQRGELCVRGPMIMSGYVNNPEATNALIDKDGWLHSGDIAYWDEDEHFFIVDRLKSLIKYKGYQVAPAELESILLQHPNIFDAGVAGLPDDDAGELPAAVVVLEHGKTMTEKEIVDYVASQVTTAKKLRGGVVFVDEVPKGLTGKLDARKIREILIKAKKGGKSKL

Take `C[C@H](CCC(=O)O)[C@H]1CC[C@H]2[C@@H]3[C@H](O)C[C@@H]4C[C@H](O)CC[C@]4(C)[C@H]3C[C@H](O)[C@]12C`: in assay [1], the activation is 1.14% (inactive). Moreover, the Potency result in assay [2], in assay [3], in assay [4], in assay [5], in assay [6] and in assay [7] was “inactive” throughout.

For the compound `C[N+]1([O-])[C@H]2CC(OC(=O)C(CO)c3ccccc3)C[C@H]1[C@H]1O[C@H]12` (stereo partly specified), the Potency result in assay [2], in [3], in [4], in assay [5], in assay [6] and in assay [8] was “inactive” each time. For the same compound, in [9], the Potency entry is “inactive”.

Consider `c1ccc2scnc2c1`, for which the compound was called inactive in assay [10]. In addition, the Potency result in assay [2], in assay [3], in assay [4], in [5] and in [6] was “inactive” each time. Moreover, in [7], the activity change, negative = inhibition was -27.1%.

As to `Fc1cccc(Br)c1NC1=NCCN1`, the Potency entry in assay [2], in assay [3], in assay [4], in [5], in assay [6] and in [8] was “inactive” each time. For the same compound, in [9], the Potency result is “inactive”.

Consider `CC1(C)C2CCC1(C)C(O)C2` (stereo unspecified), for which the Potency entry in assay [2], in assay [3], in assay [4], in assay [5], in [6] and in assay [11] was “inactive” in each case.

For `O[C@@H]([C@H](O)[C@@H](O)CBr)[C@@H](O)CBr`, in assay [1], the activation was -2.21% (inactive). In addition, the compound was classed as inactive in assay [10]. Moreover, the Potency entry in [2], in assay [3], in assay [4], in assay [5], in assay [6] and in [7] was “inactive” each time.

In the case of `NC(=O)CCC1NC(=O)C(Cc2ccccc2)NC(=O)C(Cc2ccc(O)cc2)NC(=O)CCSSCC(C(=O)N2CCCC2C(=O)NC(CCCN=C(N)N)C(=O)NCC(N)=O)NC(=O)C(CC(N)=O)NC1=O` (stereo unspecified), the Potency entry in [12], in [2], in assay [3], in [4], in [5] and in assay [6] was “inactive” in each case. Besides, in [7], the activity change, negative = inhibition was -25.4% [at 27.1 µM].

Turning to `Cc1ccc(S(=O)(=O)O)cc1C`, the compound was called inactive in assay [10]. The Potency result in [2], in [3], in assay [4], in assay [5] and in [6] was “inactive” each time. Further, the activity change, negative = inhibition in [7] was -10.6%.

Consider `CC(C)=CCCC(C)=CCCC(C)=CCCC=C(C)CCC=C(C)CCC=C(C)C`, for which the Potency result in assay [2], in assay [3], in [4], in assay [5], in assay [6] and in assay [11] was “inactive” throughout. Also, in assay [7], the activity change, negative = inhibition was -5.81%.

For the compound `CC1(C)C(C=C(Cl)Cl)C1C(=O)OCc1cccc(Oc2ccccc2)c1` (stereo unspecified), the activation in assay [13] was 2.68% (inactive) and -0.215% (inactive) and 2.06% (inactive). Also, the compound was classed as inactive in [10], in assay [14] and in assay [17]. Moreover, the max response in assay [15] is -7.32% and -8.4%. Besides, the Potency entry in assay [16], in assay [18], in assay [19], in assay [2], in [3] and in assay [4] was “inactive” throughout. The Potency result in assay [5] and in [6] was “inactive” throughout.
